# Hedgehog inh = Sonic Hedgehog pathway inhibition; Shh-LIGHT2 Gli-luciferase reporter, 30 h; 22,000 tested, 2.1% active; AID 2313; inhibition, % (test concentration not listed);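 active means mean inhibition across valid replicates above about 65%, limit read from the data; inconclusive means mean under the limit, yet half or more replicates past it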;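 further: pathway switched on by Shh-conditioned medium diluted 1 in 25 in low serum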
# NOMO-1 viab = STK33 inhibitor candidate reducing NOMO-1 cell viability. NOMO-1 AML viability, CellTiter-Glo luminescence, 72 h. inhibition, % (no concentration beside the values). 37,000 tested, 7.5% active. AID 2330; in the data active means inhibition above about 80%; inconclusive means no clear call, values can overlap the other calls
# MITF inh = MITF inhibition | TRPM1 promoter luciferase, luminescence, 24 h | inhibition, % (no concentration beside the values) | 37,000 tested, 0.28% active; in the data active means inhibition above about 85%; inconclusive means no clear call, values can overlap the other calls; inactive means below about 68%;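 further: human melanocyte line stably carrying TRPM1 promoter luciferase reporter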
# The depositor's hits bear a star; u = inconclusive; x = not tested or not shown; ! = a repeat was not active. Compounds with a hit are over-represented: about 8.1% of the library has one in this group of screens.
SMILES,Hedgehog inh,NOMO-1 viab,MITF inh
NCCCCCCNS(=O)(=O)c1cccc2ccccc12,31,84*,-2
CC(C)NC(=O)Nc1ccc2c(c1)CC(=O)N([C@@H](C)CO)C[C@H](C)[C@@H](CN(C)C(=O)Nc1ccc3c(c1)OCO3)O2,21,4,9
CNC[C@H]1Oc2c(NC(=O)c3ccc(-c4nccs4)cc3)cccc2C(=O)N([C@H](C)CO)C[C@@H]1C,-11,-19,-5
CCc1cccc(C)c1NC(=O)CN(C)S(=O)(=O)c1ccc(Cl)cc1,x,-9,9
CCc1ccc(-c2cn3c4ccccc4nc3n2CCN2CCOCC2)cc1,x,36,25
COC(=O)c1c(C)ncc2c1COC(C)OC2 (centres undefined),-1,-12,25
CCN(CC)C(=O)N1CCN(CCC#N)CC1,x,22,6
C[C@H](CO)N1C[C@H](C)[C@H](CN(C)C(=O)Nc2ccc(C(F)(F)F)cc2)Oc2c(NC(=O)c3ccc(-c4nccs4)cc3)cccc2C1=O,46,93*,32
C[C@@H]1CN([C@@H](C)CO)C(=O)Cc2cc(NS(=O)(=O)c3ccc(Cl)cc3)ccc2O[C@@H]1CN(C)Cc1ccc(C(=O)O)cc1,-4,11,4
CCC(C)C(=O)OCC1(c2ccc(C)cc2OC(=O)C(C)C)CO1 (centres undefined),-18,118*,2
COc1cccc(N(CC(=O)Nc2ccc(Br)cc2F)S(C)(=O)=O)c1,x,-9,-5
CN(C)C(=O)C(CCN1CCC(O)(c2ccc(Cl)cc2)CC1)(c1ccccc1)c1ccccc1,58,138*!,-6
CC1(C)CC[C@]2(C(=O)O[C@@H]3O[C@H](CO)[C@@H](O)[C@H](O)[C@H]3O)CC[C@]3(C)C(=CCC4[C@@]5(C)CC[C@H](O[C@@H]6OC[C@H](O)[C@H](O)[C@H]6O[C@@H]6O[C@H](CO)[C@@H](O)[C@H](O)[C@H]6O[C@@H]6OC[C@H](O)[C@H](O)[C@H]6O)[C@@](C)(CO)C5CC[C@]43C)C2C1 (some centres undefined),-9,-11,-12
CCCCN1C(=O)C(O)(CC(=O)c2ccco2)c2ccccc21 (centres undefined),x,119*,5
Cc1ccc(S(=O)(=O)N(C)C[C@H]2Oc3ccc(NC(=O)Nc4ccc(C(F)(F)F)cc4)cc3CC(=O)N([C@@H](C)CO)C[C@@H]2C)cc1,-2,26,16
COc1cc(C)c(C(=O)Oc2cc(C)c(C(=O)Oc3cc(C)c(C(=O)NC(C)C(=O)O)c(O)c3)c(O[C@@H]3O[C@H](CO)[C@@H](O)[C@H](O)[C@H]3OC(C)=O)c2)c(O)c1 (some centres undefined),34,x,x
C/C=C(/C)C(=O)OC1C(OC(C)=O)c2c(ccc3ccc(=O)oc23)OC1(C)C (centres undefined),43,18,0
CCC(=O)Nc1nonc1-c1nc2ccccc2n1Cc1cc(OC)ccc1C,x,130*,40
COC(=O)c1cc(NC(=O)COc2ccc(I)cc2)cc(C(=O)OC)c1,x,10,-22
COc1ccc(S(=O)(=O)N(C)C[C@H]2Oc3c(NC(=O)NC(C)C)cccc3C(=O)N([C@@H](C)CO)C[C@@H]2C)cc1,-44,-4,2
C[C@@H]1CCCCO[C@@H](CN(C)Cc2ccccc2)[C@@H](C)CN([C@H](C)CO)C(=O)c2cc(NC(=O)Nc3cccc4ccccc34)ccc2O1,52,35,-7
C[C@H](CO)N1C[C@H](C)[C@@H](CN(C)Cc2ccc3c(c2)OCO3)Oc2ccc(NC(=O)Nc3ccc(C(F)(F)F)cc3)cc2C1=O,x,11,-1
CCOC(=O)c1c(NC(=S)Nc2cc(OC)c(Cl)cc2OC)sc(C)c1-c1ccccc1,x,21,8
Cc1cc(S(=O)(=O)N2CCC(NC(=O)Cc3ccccc3)CC2)c(Cl)cc1Cl,-6,33,21
CC(C)NC(=O)Nc1ccc2c(c1)C(=O)N([C@H](C)CO)C[C@H](C)[C@H](CN(C)Cc1ccncc1)OCCCC[C@@H](C)O2,-26,19,-20
SMILES,Hedgehog inh,NOMO-1 viab,MITF inh
S=C(Nc1ccccc1)c1ccccc1,-20,6,-16
CC(C)=CCc1c(O)c(CC=C(C)C)c2c(c1O)C(=O)CC(c1ccccc1)O2 (centres undefined),1,35,0
COC(=O)CNC(=O)c1cn(-c2ccccc2)nc1-c1cccs1,x,105*,-46
C[C@H](CO)N1C[C@H](C)[C@@H](CN(C)Cc2ccc(C(=O)Nc3ccccc3N)cc2)Oc2c(cccc2N(C)C)C1=O,x,44,-12
Cc1coc(C)c1C(=O)CC1(O)C(=O)N(Cc2ccc(Cl)cc2)c2ccccc21 (centres undefined),x,70,6
C[C@H](CO)N1C[C@H](C)[C@H](CN(C)Cc2ccc3c(c2)OCO3)Oc2ccc(NC(=O)CCCCCC(=O)Nc3ccccc3N)cc2CC1=O,x,132*,30
CCN(CC)CCOc1ccc(/C(=C(/Cl)c2ccccc2)c2ccccc2)cc1,-18,69,5
OC(COc1ccc(Nc2ccccc2)cc1)COc1ccc(Nc2ccccc2)cc1,53,103*,4
CC(C)NC(=O)Nc1ccc2c(c1)C(=O)N([C@H](C)CO)C[C@H](C)[C@@H](CN(C)S(=O)(=O)c1cn(C)cn1)OCCCC[C@@H](C)O2,-22,-8,-6
C[C@H](CO)N1C[C@H](C)[C@H](CN(C)S(C)(=O)=O)Oc2ccc(NC(=O)CCC(F)(F)F)cc2CC1=O,5,17,4
O=C1CC(c2ccccc2)Oc2cc(O)cc(O)c21 (centres undefined),-8,10,-30
O=C(COc1ccc(C(=O)Nc2cccc(C(F)(F)F)c2)cc1)Nc1ccccc1F,x,-6,-9
O=C(ON1C(=O)c2ccccc2C1=O)C1CCCCC1,70*,126*,18
C[C@@H]1CN([C@H](C)CO)C(=O)Cc2cc(NC(=O)CCCCCC(=O)Nc3ccccc3N)ccc2O[C@H]1CN(C)Cc1ccc(-c2ccccc2)cc1,x,140*,10
Oc1c(C(Nc2ccccn2)c2ccccn2)cc(Cl)c2cccnc12 (centres undefined),x,112*,56
N#CC(=C(/N)Sc1ccccc1N)/C(C#N)=C(\N)Sc1ccccc1N,5,94*,35
O=C(NC(Nc1ccc(Cl)cc1)C(=O)c1ccccc1)c1ccccc1 (centres undefined),17,34,0
COc1ccc(NC(=O)COc2ccccc2Cl)c([N+](=O)[O-])c1,x,4,-59
Cc1cc(C)c(NC(=O)CSc2nc(O)cc(=O)[nH]2)c(C)c1,x,5,-5
CCOc1ccc(NC(=O)C(C)Sc2nc3ccccc3s2)cc1 (centres undefined),x,10,29
O=C(CSc1nnc(-c2cccc([N+](=O)[O-])c2)o1)c1ccc2c(c1)OCCO2,x,38,-8
COc1ccc(Oc2c(C(F)(F)F)oc3cc(OCC(=O)Nc4ccccc4F)ccc3c2=O)cc1,x,96*,47
C[C@@H]1CN([C@@H](C)CO)C(=O)c2cc(NS(=O)(=O)c3ccccc3)ccc2O[C@@H]1CN(C)Cc1ccc(Cl)c(Cl)c1,25,103*,64
C[C@H]1CN([C@@H](C)CO)C(=O)c2cccc(NC(=O)Nc3ccc(F)cc3)c2O[C@H]1CN(C)Cc1ccc(C(F)(F)F)cc1,-37,61,14
COC1CC(O[C@H]2CC[C@]3(C)C4CC[C@@]5(C)C(=O)[C@]4(CC[C@@H]3C2)CC[C@@H]5C2=CC(=O)OC2)OC(C)C1OC1OC(COC2OC(CO)C(O)C(O)C2O)C(O)C(O)C1O (some centres undefined),3,111*,1
Fc1ccc(N(Cc2nc3ccccc3[nH]2)Cc2nc3ccccc3[nH]2)cc1,x,100*,2
COc1ccc(CN(C)C[C@@H]2Oc3c(NC(=O)Nc4ccc(OC)cc4)cccc3C(=O)N([C@H](C)CO)C[C@H]2C)cc1,16,65,21
COc1ccc(NC(=O)Nc2cccc3c2O[C@H](CN(C)S(=O)(=O)c2cn(C)cn2)[C@H](C)CN([C@H](C)CO)C3=O)cc1,-29,-8,-7
